This passage reports growth results from PubChem BioAssay (NCI).

About 83,000 compounds went through this panel and 20% of them were active in at least one assay; those are over-represented in the sample as a whole.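 The endpoint reported here, percent growth, reads 100 for growth as untreated, 0 for no net growth and -100 for all cells dead.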 Unmarked numbers belong to inactive results. Active and inactive are the calls of the source. How the source made its calls: active means growth percent below 10; inactive means the rest.

Test in all cases: NCI-60 one-dose screen, 48 h (100 = growth as untreated, 0 = no growth, -100 = all killed)
One assay has as its system HCT-15 colon. The conditions noted are these: 10 µM unless noted.
The subject of a further assay is HT29 colon. As to conditions: 10 µM unless noted.
The test system of a further assay is SNB-75 CNS. As to conditions: 10 µM unless noted.
In a further assay the test system is SNB-19 CNS. The conditions noted are these: 10 µM unless noted.
A further assay deals with PC-3 prostate. As to conditions: 10 µM unless noted.
For the next assay, the system named is SK-MEL-5 melanoma. As to conditions: 10 µM unless noted.
Another assay concerns UACC-62 melanoma. As to conditions: 10 µM unless noted.
In another assay the test system is LOX IMVI melanoma. The conditions noted are these: 10 µM.
A further assay concerns SK-MEL-28 melanoma. The conditions noted are these: 10 µM unless noted.
A further assay deals with SK-MEL-2 melanoma. As to conditions: 10 µM unless noted.
The subject of a further assay is EKVX NSCLC. The conditions noted are these: 10 µM unless noted.
The test system of a further assay is SN12C renal. As to conditions: 10 µM unless noted.
For another assay, the system named is UO-31 renal. As to conditions: 10 µM unless noted.
Another assay relates to TK-10 renal. The conditions noted are these: 10 µM unless noted.
The subject of the next assay is ACHN renal. The conditions noted are these: 10 µM unless noted.
In a further assay the test system is CAKI-1 renal. The conditions noted are these: 10 µM unless noted.
A further assay relates to A498 renal. As to conditions: 10 µM unless noted.
A further assay has as its system CCRF-CEM leukemia. As to conditions: 10 µM unless noted.
The test system of another assay is MOLT-4 leukemia. The conditions noted are these: 10 µM unless noted.
The next assay deals with U251 CNS. The conditions noted are these: 10 µM unless noted.

On to `OC(c1cc(-c2ccc(Cl)cc2)nc2c(Cl)cccc12)C1CCCCN1` (stereo unspecified), for which the growth in the assay on HCT-15 colon was -58.1% (active); with HT29 colon, -86.3% (active); with SNB-75 CNS, -81.2% (active); with SNB-19 CNS, -69.9% (active); in the assay with PC-3 prostate it was -94.4% (active); in the assay on SK-MEL-5 melanoma, -0.885% (active). The growth in the assay with UACC-62 melanoma is -75.9% (active); with LOX IMVI melanoma it was -76.6% (active); in the assay with SK-MEL-28 melanoma, -94.6% (active); in the assay with SK-MEL-2 melanoma, -91% (active); with EKVX NSCLC it was -32.9% (active); with SN12C renal, -70.3% (active). In addition, the growth in the assay with UO-31 renal was -74.5% (active); in the assay with TK-10 renal, -75.9% (active); in the assay with ACHN renal, -65.3% (active); with CAKI-1 renal, -72.5% (active); in the assay with A498 renal, 9.48% (active); in the assay with CCRF-CEM leukemia it was -59.1% (active). Also, the growth in the assay with MOLT-4 leukemia is -57.5% (active).
Consider `Cc1nnc(N/N=C/c2ccc([N+](=O)[O-])o2)[nH]c1=O`, for which the growth with HCT-15 colon was 15.7%; in the assay with HT29 colon, 27.5%; with SNB-75 CNS, 42.3%; with SNB-19 CNS it was 11.6%; in the assay on PC-3 prostate it was 3.62% (active); in the assay on SK-MEL-5 melanoma, -24.3% (active). The growth with UACC-62 melanoma was 10.6%; in the assay on LOX IMVI melanoma it was 11%; with SK-MEL-28 melanoma, 25.4%; in the assay with SK-MEL-2 melanoma it was 7.95% (active); in the assay with EKVX NSCLC it was -17.2% (active); with SN12C renal, 13.8%. Besides, the growth with UO-31 renal was 5.83% (active); in the assay with TK-10 renal it was -10.2% (active); with ACHN renal, -50.8% (active); in the assay on CAKI-1 renal it was -23.3% (active); in the assay on A498 renal it was -1.71% (active); in the assay on CCRF-CEM leukemia it was -21.9% (active). In addition, the growth with MOLT-4 leukemia was 5.88% (active).
As for `CC(=O)C1Cc2ccccc2C1=O` (stereo unspecified), the growth in the assay on HCT-15 colon was 108%; in the assay with HT29 colon, 104%; with SNB-75 CNS, 70.8%; in the assay on SNB-19 CNS it was 98%; with U251 CNS, 103%; in the assay on PC-3 prostate it was 94.7%. Further, the growth was 103% in the assay on SK-MEL-5 melanoma; 94.4% with LOX IMVI melanoma; 115% in the assay on SK-MEL-28 melanoma; 124% in the assay with SK-MEL-2 melanoma; 80.6% with EKVX NSCLC; 98% in the assay with SN12C renal. Moreover, the growth in the assay on UO-31 renal was 79.5%; in the assay with TK-10 renal, 142%; in the assay on ACHN renal, 97.6%; with CAKI-1 renal it was 82.6%; in the assay on A498 renal, 110%; in the assay on CCRF-CEM leukemia it was 125%. For the same compound, the growth with MOLT-4 leukemia was 115%.
On to `CCOc1ccc2c(c1)/C(=C\C=C\C1CC(C)C3CC(OCC)CCC3N1CC)CC(C)N2CC` (stereo unspecified), for which the growth in the assay on HCT-15 colon is 17.8%; with HT29 colon it was -33.4% (active); with SNB-75 CNS, -0.249% (active); with SNB-19 CNS, 22.2%; with U251 CNS, 6.59% (active); in the assay with PC-3 prostate it was 3.32% (active). Further, the growth with SK-MEL-5 melanoma is -86.3% (active); with UACC-62 melanoma it was 32.5%; with SK-MEL-28 melanoma, 22.8%; in the assay with SK-MEL-2 melanoma it was -54.6% (active); in the assay with SN12C renal, 6.7% (active); with UO-31 renal, 0.241% (active). In addition, the growth with ACHN renal is 12%; in the assay with CAKI-1 renal, 17.9%; with A498 renal it was 15%; in the assay with CCRF-CEM leukemia it was -40.3% (active); in the assay on MOLT-4 leukemia, -42.5% (active).
Turning to `CC(C)Nc1ccc(Nc2ccc(NC(C)C)cc2)cc1`, the growth is 92.9% in the assay on HCT-15 colon; 26.9% in the assay with HT29 colon; 79.7% in the assay with SNB-75 CNS; 28.6% in the assay with SNB-19 CNS; 38.8% in the assay with PC-3 prostate; 33.2% in the assay on SK-MEL-5 melanoma. Moreover, the growth in the assay on UACC-62 melanoma was 36.6%; in the assay on LOX IMVI melanoma it was 39.9%; in the assay with SK-MEL-28 melanoma it was 50.8%; in the assay on SK-MEL-2 melanoma it was 69.9%; in the assay with EKVX NSCLC it was 31.3%; with SN12C renal, 30.7%. For the same compound, the growth is 87% with UO-31 renal; 62.6% in the assay on TK-10 renal; 70.4% in the assay on ACHN renal; 94.4% with CAKI-1 renal; 84.1% with A498 renal; 58.6% in the assay with CCRF-CEM leukemia. For the same compound, the growth with MOLT-4 leukemia is 30.1%.
For `COC(=O)c1nc(=S)[nH]c(C(=O)OC)c1C(=O)c1ccc(Cl)c(Cl)c1`, the growth with HCT-15 colon was 105%; in the assay on HT29 colon, 112%; with SNB-75 CNS, 92.7%; in the assay with SNB-19 CNS, 105%; in the assay with PC-3 prostate it was 106%; in the assay with SK-MEL-5 melanoma, 101%. Besides, the growth was 102% with UACC-62 melanoma; 99.2% in the assay with LOX IMVI melanoma; 124% in the assay on SK-MEL-28 melanoma; 107% in the assay with SK-MEL-2 melanoma; 100% in the assay with EKVX NSCLC; 102% with SN12C renal. Also, the growth in the assay on UO-31 renal is 87%; with ACHN renal, 114%; in the assay on CAKI-1 renal, 94.6%; with A498 renal, 130%; with MOLT-4 leukemia it was 130%.
Consider `O=[N+]([O-])c1ccc(C2N(Cc3ccc(Cl)cc3)CCN2Cc2ccc(Cl)cc2)cc1`, for which the growth with HCT-15 colon is 84.9%; with HT29 colon, 73.3%; in the assay with SNB-75 CNS it was 74.1%; with SNB-19 CNS, 96.7%; in the assay with U251 CNS, 87.6%; in the assay on PC-3 prostate, 82.3%. Besides, the growth is 88.8% in the assay with SK-MEL-5 melanoma; 102% with UACC-62 melanoma; 96.3% in the assay with SK-MEL-28 melanoma; 101% with SK-MEL-2 melanoma; 90.7% in the assay with SN12C renal; 48.5% in the assay with UO-31 renal. The growth in the assay with ACHN renal was 81.6%; with CAKI-1 renal, 72.7%; in the assay on A498 renal it was 88.4%; with CCRF-CEM leukemia, 83.5%; in the assay with MOLT-4 leukemia, 80.3%.
As for `O=C1C(=O)c2cccnc2-c2ncccc21`, the growth with HCT-15 colon was -20.5% (active); in the assay on HT29 colon it was -62.9% (active); in the assay with SNB-75 CNS it was -13.3% (active); with SNB-19 CNS it was 0.441% (active); in the assay with U251 CNS, -91.5% (active); in the assay on PC-3 prostate it was -24.5% (active). The growth in the assay on SK-MEL-5 melanoma was -100% (active); in the assay on LOX IMVI melanoma, -83.8% (active); in the assay with SK-MEL-28 melanoma it was -9.12% (active); in the assay with SK-MEL-2 melanoma it was -11.1% (active); with EKVX NSCLC, -49.7% (active); in the assay on SN12C renal it was -14.3% (active). Besides, the growth in the assay on UO-31 renal is -71.3% (active); in the assay with TK-10 renal, -24% (active); in the assay with ACHN renal, -69.4% (active); with CAKI-1 renal, -29.4% (active); with A498 renal, -39.4% (active); with CCRF-CEM leukemia, -32.6% (active). In the assay on MOLT-4 leukemia, the growth is -45.1% (active).
